Compounds without any hit were thinned out: in the full panel of roughly 83,000, 20% have a hit.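 Treatment: one concentration, 48 hours, 96-well format. Scoring: percent growth, with anything below 10 considered active.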 Activity calls are given as the source filed them.
Assays:
Experiment in all cases: NCI-60 one-dose screen, 48 h (100 = growth as untreated, 0 = no growth, -100 = all killed)
[1] = system: HCT-15 colon; settings: 10 µM unless noted
[2] = system: HT29 colon; settings: 10 µM unless noted
[3] = system: SNB-75 CNS; settings: 10 µM unless noted
[4] = system: SNB-19 CNS; settings: 10 µM unless noted
[5] = system: U251 CNS; settings: 10 µM unless noted
[6] = system: PC-3 prostate; settings: 10 µM unless noted
[7] = system: SK-MEL-5 melanoma; settings: 10 µM unless noted
[8] = system: UACC-62 melanoma; settings: 10 µM unless noted
[9] = system: LOX IMVI melanoma; settings: 10 µM
[10] = system: SK-MEL-28 melanoma; settings: 10 µM unless noted

Measured: growth

CC(C)N1CC(=O)N2CSCC2C1=O (stereo not given)
inactive: [1] 105% | [2] 119% | [3] 99.3% | [4] 121% | [5] 105% | [6] 101% | [7] 104% | [8] 104% | [9] 98.9% | [10] 111%

O=Cc1ccc(F)cc1
inactive: [1] 93.4% | [2] 103% | [3] 90.3% | [4] 103% | [5] 101% | [6] 101% | [7] 99.8% | [8] 102% | [9] 101% | [10] 102%

CN1C(=O)NC(c2ccc(Cl)cc2)(c2ccc(Cl)cc2)C1=O
inactive: [1] 106% | [2] 93% | [3] 84.2% | [4] 105% | [5] 94.9% | [6] 84.6% | [7] 98.9% | [8] 83.8% | [9] 96.2% | [10] 102%

CCOC(=O)c1ccc(C(C)(C)C)cc1
inactive: [1] 111% | [2] 109% | [3] 102% | [4] 112% | [5] 97.5% | [6] 105% | [7] 105% | [8] 106% | [9] 99.8% | [10] 109%

O=c1[nH]c(=O)c2cc(Cl)cc(Cl)c2[nH]1
inactive: [1] 107% | [2] 106% | [3] 68.2% | [4] 95% | [5] 103% | [6] 93.7% | [7] 103% | [8] 96.7% | [9] 120% | [10] 124%

ON1CCCC1
inactive: [1] 101% | [2] 95.3% | [3] 83.2% | [4] 103% | [5] 100% | [6] 101% | [7] 109% | [8] 105% | [9] 94.8% | [10] 106%

COC(=O)c1ccccc1C(=O)c1c(C)cc(C)cc1C
inactive: [1] 101% | [2] 93.8% | [3] 96.5% | [4] 103% | [5] 91.2% | [6] 90% | [7] 101% | [8] 92.5% | [9] 102% | [10] 94.9%

Cc1cc(NC(=O)c2ccccc2)c(Cl)cc1N
inactive: [1] 100% | [2] 102% | [3] 100% | [4] 93.9% | [5] 102% | [6] 108% | [7] 97.5% | [8] 89.8% | [9] 97.6% | [10] 124%

Cc1ccc2nc(-c3ccc(N=Cc4ccccc4O)cc3)sc2c1
inactive: [1] 80.1% | [2] 93.4% | [3] 47.4% | [4] 92.3% | [5] 91.6% | [6] 85.4% | [7] 109% | [8] 84.7% | [9] 86.9% | [10] 110%

ClCc1cccc2c(CCl)cccc12
active: [9] -51.8%
inactive: [1] 73.8% | [2] 71.1% | [3] 88% | [4] 70.4% | [5] 56.6% | [6] 65.9% | [7] 77.6% | [8] 64% | [10] 83.7%

CC(=O)Nc1ccc(/C=C2\SC(=S)N(/C=C(\C(C)=O)C(N)=O)C2=O)cc1
inactive: [1] 98.2% | [2] 97.4% | [3] 82.4% | [4] 100% | [5] 90.3% | [6] 78.5% | [7] 88.7% | [8] 87.6% | [9] 78.3% | [10] 93.4%

C=C1C(=O)C2CCC1C2 (stereo not given)
inactive: [1] 99.8% | [2] 102% | [3] 103% | [4] 107% | [5] 109% | [6] 105% | [7] 105% | [8] 108% | [9] 106% | [10] 119%

COc1cc(OC)c(NC(=O)C(Sc2nc(C)cc(C)c2C#N)c2ccccc2)cc1Cl (stereo not given)
inactive: [1] 97.7% | [2] 107% | [3] 27.4% | [4] 94.1% | [5] 87.3% | [6] 102% | [7] 102% | [8] 94.6% | [9] 89.6% | [10] 105%

CC1(C)C2CCC1(C)C1(C2)OCCS1 (stereo not given)
inactive: [1] 95.9% | [2] 110% | [3] 78.5% | [4] 88.8% | [5] 97% | [6] 92.4% | [7] 93.8% | [8] 87% | [9] 92.2% | [10] 102%

S=c1nc(-c2ccccn2)c(-c2ccccn2)n[nH]1
inactive: [1] 100% | [2] 103% | [3] 107% | [4] 112% | [5] 102% | [6] 97.7% | [7] 108% | [8] 116% | [9] 95.9% | [10] 114%
